From PubChem BioAssay (NCI)
Compounds without any hit were thinned out: in the full panel of roughly 79,000, 15% have a hit. Activity calls are given as the source filed them. No stated cut-off is given here; in the data, active means growth inhibition above about 70%; inactive means the rest.

Legend:
[1] = NCI Yeast Anticancer Drug Screen. Data for the rad50 strain (AID 155);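 further: 0% = growth of vehicle-only cultures of the same strain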; settings: S. cerevisiae rad50 strain growth inhibition; at 50.0 µM; stronger effect = higher value
Outline: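 A DNA repair-deficient yeast mutant serves as the test organism; compound-induced growth inhibition is calculated against vehicle-treated cells.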

[2] = NCI Yeast Anticancer Drug Screen. Data for the mec2-1 strain (AID 157); settings: S. cerevisiae mec2-1 strain, at 50.0 µM, stronger effect = higher value
Outline: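 Using mec2-1 yeast: add compound, measure growth, express inhibition versus vehicle-treated cultures.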

[3] = NCI Yeast Anticancer Drug Screen. Data for the sgs1 mgt1 strain (AID 161);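 further: 0% = growth of cultures given vehicle only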; settings: S. cerevisiae sgs1 mgt1 strain, at 50.0 µM, stronger effect = higher value
Outline: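 Percent growth inhibition was derived by comparing compound-exposed mutant yeast with vehicle-exposed cultures. The strain carries alterations in DNA damage repair.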

[4] = NCI Yeast Anticancer Drug Screen. Data for the cln2 rad14 strain (AID 165);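 further: 0% = growth equal to vehicle treated cultures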; settings: S. cerevisiae cln2 rad14 strain, at 50.0 µM, stronger effect = higher value
Outline: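 Yeast strain cln2 rad14, bearing defects in cell cycle control and DNA repair, serves as the test system; values reflect growth inhibition compared with vehicle.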

[5] = NCI Yeast Anticancer Drug Screen. Data for the bub3 strain (AID 167); settings: S. cerevisiae bub3 mutant strain, at 50.0 µM, stronger effect = higher value
Outline: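 Inhibition values come from growth of compound-treated mutant yeast normalised to vehicle-treated controls.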

[6] = NCI Yeast Anticancer Drug Screen. Data for the mlh1 rad18 strain (AID 175); settings: S. cerevisiae mlh1 rad18 strain growth inhibition; at 50.0 µM; stronger effect = higher value
Outline: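 Steps: expose repair-defective yeast to compound; measure growth; express inhibition against vehicle-treated controls.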

Measured: growth inhibition

C=C1C(=O)OC2C1C(OC(=O)/C(=C/CO)CO)CC1(CO1)C1CC=C(C)C21 (stereo unspecified)
inactive: [1] 32.2% | [2] 8.05% | [3] 19.8% | [4] -2.15% | [5] -1.95% | [6] 9.6%

Cc1cccc(-c2nc(-c3cnccn3)n(Cc3ccccc3)n2)c1
inactive: [1] -67.5% | [2] -46.9% | [3] -62% | [4] -39.6% | [5] -51.1% | [6] -61.2%

CCOC(=O)c1c(OC)ccc2ccccc12
inactive: [1] 13.3% | [2] 10.7% | [3] 4% | [4] -29.9% | [5] 21.6% | [6] 0.35%

CCCCC(c1nc2c(c3c1CCCC3)CCCC2)C(O)(C(F)(F)F)C(F)(F)F (stereo unspecified)
inactive: [1] 13.1% | [2] 7% | [3] 10.2% | [4] -4.15% | [5] -2.1% | [6] 16.4%

C=C1c2nc3ccccc3n2C=C(c2ccc(C)cc2)N1c1ccc(OC)cc1
inactive: [1] -10.2% | [2] -6.45% | [3] -7% | [4] 15.5% | [5] -19% | [6] -17.9%

Cc1cc(C(C)C)cc(C(C)C)c1
inactive: [1] -6.25% | [2] -13.9% | [3] -9.45% | [4] -4% | [5] -0.85% | [6] 7.95%

N#CCc1c(-c2ccccc2)n(S(=O)(=O)c2ccccc2)c2ccccc12
inactive: [1] 4.45% | [2] -2.55% | [3] -20.6% | [4] 8.45% | [5] -9.9% | [6] -5.3%

O=C(/C=C/c1ccc(Cl)cc1)c1cccs1
inactive: [1] -2.85% | [2] -14.3% | [3] 36.6% | [4] 1.25% | [5] 9.55% | [6] -7.75%

COC(=O)C1C(C(=O)OC)C(C(=O)OC)C1C(=O)OC (stereo unspecified)
inactive: [1] 1.6% | [2] -0.35% | [3] -0.45% | [4] 9.5% | [5] 1.4% | [6] 26.9%

CNC(=O)OCc1c(COC(=O)NC)c(C)n(-c2ccccc2)c1C
inactive: [1] 7.75% | [2] -14.1% | [3] -24.2% | [4] -0.35% | [5] -3.95% | [6] -24%

O=C1c2ccccc2C(=O)C2CC(c3ccccc3)=CCC12 (stereo unspecified)
inactive: [1] 10.6% | [2] 10.1% | [3] -5.8% | [4] -35.6% | [5] 52.9% | [6] 0.9%

COCCNc1ccc([N+](=O)[O-])cc1[N+](=O)[O-]
inactive: [1] 1.85% | [2] -1.85% | [3] -3.75% | [4] -26.9% | [5] -8.65% | [6] 7.1%

CN1CCN(C(=O)NC2CCCCC2)CC1
inactive: [1] -2.1% | [2] -10.9% | [3] 3.35% | [4] -44.4% | [5] -8.4% | [6] -7.6%

O=C(O)c1cc(Cl)ccc1[N+](=O)[O-]
inactive: [1] 18.6% | [2] -11% | [3] 5.5% | [4] 7.65% | [5] 2.3% | [6] 11%

CNc1ccccc1C(=O)N/N=C/c1ccc(O)c(OC)c1
inactive: [1] 3% | [2] 5.65% | [3] 0.85% | [4] 2.55% | [5] 37.4% | [6] -19.6%

CNc1ccc2c(c1)C(=O)c1ccccc1-2
inactive: [1] 11.1% | [2] 14.4% | [3] -5.55% | [4] 19.9% | [5] 1.35% | [6] -11.4%

CC(C)(C)N1COCC(COc2ccc(Cl)cc2)OC1 (stereo unspecified)
inactive: [1] -13.3% | [2] -3.5% | [3] 4.95% | [4] 11.4% | [5] -16.1% | [6] 24.8%

CC(=O)Nc1cccc2ccc([N+](=O)[O-])cc12
inactive: [1] 13.1% | [2] 0.9% | [3] -3.8% | [4] 16.4% | [5] -5.7% | [6] 7.85%

Cc1ccc(S(=O)(=O)OC(c2ccc(Cl)cc2)C(F)(F)F)cc1 (stereo unspecified)
inactive: [1] 7.55% | [2] -22.6% | [3] -0.55% | [4] 21.9% | [5] 3.45% | [6] 17.8%

O=C(O)C#Cc1ccc([N+](=O)[O-])cc1
inactive: [1] 13.6% | [2] -7.6% | [3] 2.35% | [4] -20.2% | [5] -11.9% | [6] 16.5%

NC(Cc1ccc(OC(c2ccccc2)(c2ccccc2)c2ccccc2)cc1)C(=O)O (stereo unspecified)
inactive: [1] -23.6% | [2] -9.5% | [3] 0.75% | [4] -18.4% | [5] -6.1% | [6] -12.2%

CCCCCCCCCCCCCC#N
inactive: [1] 5.85% | [2] -3.55% | [3] 3.35% | [4] 5.25% | [5] 1.65% | [6] 25.8%

O=C(O)c1ccccc1/C=N\N(CCO)C1=NCCN1
inactive: [1] 21.4% | [2] 13.1% | [3] 13.9% | [4] -25.1% | [5] 2.95% | [6] 19%

Cc1cc(N)c(NC2OC(CO)C(O)C2O)cc1C (stereo unspecified)
inactive: [1] -25.1% | [2] 0.8% | [3] 4.75% | [4] -43.1% | [5] 41.1% | [6] 19.7%

O=C(CCN1C(=O)c2ccccc2C1=O)c1cnc[nH]1
inactive: [1] 13.8% | [2] 16.9% | [3] 13.4% | [4] -4.5% | [5] 2.6% | [6] 10.4%

CN(C)C=Nc1cc2c3c(c1)CCCN3CCC2
inactive: [1] 10.8% | [2] -0.5% | [3] 13.3% | [4] 11.8% | [5] -2.6% | [6] 31.4%

COc1c(O)ccc(C(=O)O)c1N
inactive: [1] 13% | [2] 6.55% | [3] 14.1% | [4] 10.1% | [5] 8.95% | [6] -17.4%

O=C(CCC(=O)Nc1ccccc1[N+](=O)[O-])CC(=O)c1ccc(Br)cc1
inactive: [1] 4.85% | [2] 7.75% | [3] -2.95% | [4] 9.3% | [5] -13.1% | [6] 6.15%

CCOc1ccc(C2=NN(CC)C(=O)C(C3C(=O)N(c4ccccc4)N=C3C)C2)cc1 (stereo unspecified)
inactive: [1] 4.8% | [2] -7.3% | [3] -0.35% | [4] -30.9% | [5] -22.3% | [6] -10.2%

CCSc1nc(N)c2c(-c3ccc(OC)c(OC)c3)c3c(nc2n1)CCCC3
inactive: [1] -32.6% | [2] -17.2% | [3] -39.5% | [4] -3.35% | [5] -15.8% | [6] -25.4%

Cc1noc2ncnc(NCCCN(C)C)c12
inactive: [1] 13.4% | [2] 4.3% | [3] -0.8% | [4] -6.95% | [5] 1.55% | [6] -0.9%

NC(CS(N)(=O)=O)C(=O)O (stereo unspecified)
inactive: [1] -6.3% | [2] -3.75% | [3] -1.05% | [4] -51.5% | [5] -3.2% | [6] 2.8%

CCOC(=O)c1ccc(NC(=S)N(CCC#N)C2CCCCC2)cc1
inactive: [1] 33.4% | [2] 7.2% | [3] 62.5% | [4] 27.1% | [5] 48.4% | [6] 30.9%

CCc1ccc(C(=O)CN2CCCc3ccccc32)cc1
inactive: [1] -13.4% | [2] 0.7% | [3] -6.55% | [4] -17.2% | [5] 1.95% | [6] -13.8%

O=C1CCCC1Sc1ccccn1 (stereo unspecified)
inactive: [1] -14.4% | [2] -11.5% | [3] -29.6% | [4] -8.5% | [5] -7.15% | [6] -32.2%

N#CC(C#N)C1c2ccccc2Oc2ccccc21
inactive: [1] 7.1% | [2] -8.55% | [3] -4.05% | [4] -11.6% | [5] -4.95% | [6] -14.3%

O=NN(CCCl)C(=O)NC1c2cc(Cl)ccc2-c2c(Cl)cc(Cl)cc21 (stereo unspecified)
active: [1] 84.3% | [3] 73.7% | [6] 86.5%
inactive: [2] 59.3% | [4] 48.5% | [5] 22.8%

O=C1CN(c2ccccc2)C(=O)CN1CCN1CC(=O)N(c2ccccc2)CC1=O
inactive: [1] -34% | [2] 14.8% | [3] -4.5% | [4] -2.3% | [5] -31.5% | [6] -8.6%

O=[N+]([O-])c1nccn1CCCl
inactive: [1] 20.1% | [2] -3.75% | [3] 2.35% | [4] -26.1% | [5] -9.85% | [6] -1.7%

Cc1cc(N=Nc2ccc(O)c3ncccc23)c2ccccc2n1
inactive: [1] 9.5% | [2] 6.85% | [3] 22.8% | [4] -4.9% | [5] 18% | [6] 19.1%

N#Cc1cc([N+](=O)[O-])ccc1NC(=O)C(=O)C(C(=O)c1ccc2ccccc2c1)C1OCc2ccccc21 (stereo unspecified)
inactive: [1] 11.1% | [2] -6.4% | [3] -2.85% | [4] 36.1% | [5] -8.5% | [6] -9.95%
